ABCB6 inh MLPCN = ABCB6 transporter inhibitors, primary screen, K562-ABCB6 cells, flow cytometry, MLPCN library; ATP-binding cassette sub-family B member 6 (Homo sapiens), Q9NP58; K562-ABCB6 porphyrin accumulation, 1 h; stronger effect = lower value; fluorescence ratio to DMSO, % at 10 µM; 0.19% of 360,000 active; AID 602162, 2011;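 active = fluorescence ratio to DMSO below 75%, the collection mean minus 3 SD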;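 also: signal is porphyrin accumulated inside mitochondria; 100% equals median channel fluorescence of DMSO control wells; lower ratio means ABCB6 inhibition with less porphyrin fluorescence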
Granule exo inh = LAMP-1 surface exposure blockers, TALL-104 cells – cell-based, flow cytometry, MLPCN library, primary screen | AID 651702, 2012 | TALL-104 LAMP-1 surface exposure; cells stimulated with thapsigargin and PMA | 0.66% of 360,000 active | inhibition, % at 10 µM;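 active = inhibition above about 55%, limit read from the data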
VLA-4 inh = inhibition in human VLA-4 binding assay, primary screen, VLA-4 allosteric modulator project, MLPCN library, flow cytometry, VLA-4 expressing cells; Integrin alpha-4 (Homo sapiens), P13612; ligand binding flow cytometry; inhibition, % (about 7 µM as worked out from the volumes in the protocol); 0.2% of 330,000 active; AID 2557, 2010; in the data active = inhibition above about 50%
Target sequence (P13612 whole entry, looked up): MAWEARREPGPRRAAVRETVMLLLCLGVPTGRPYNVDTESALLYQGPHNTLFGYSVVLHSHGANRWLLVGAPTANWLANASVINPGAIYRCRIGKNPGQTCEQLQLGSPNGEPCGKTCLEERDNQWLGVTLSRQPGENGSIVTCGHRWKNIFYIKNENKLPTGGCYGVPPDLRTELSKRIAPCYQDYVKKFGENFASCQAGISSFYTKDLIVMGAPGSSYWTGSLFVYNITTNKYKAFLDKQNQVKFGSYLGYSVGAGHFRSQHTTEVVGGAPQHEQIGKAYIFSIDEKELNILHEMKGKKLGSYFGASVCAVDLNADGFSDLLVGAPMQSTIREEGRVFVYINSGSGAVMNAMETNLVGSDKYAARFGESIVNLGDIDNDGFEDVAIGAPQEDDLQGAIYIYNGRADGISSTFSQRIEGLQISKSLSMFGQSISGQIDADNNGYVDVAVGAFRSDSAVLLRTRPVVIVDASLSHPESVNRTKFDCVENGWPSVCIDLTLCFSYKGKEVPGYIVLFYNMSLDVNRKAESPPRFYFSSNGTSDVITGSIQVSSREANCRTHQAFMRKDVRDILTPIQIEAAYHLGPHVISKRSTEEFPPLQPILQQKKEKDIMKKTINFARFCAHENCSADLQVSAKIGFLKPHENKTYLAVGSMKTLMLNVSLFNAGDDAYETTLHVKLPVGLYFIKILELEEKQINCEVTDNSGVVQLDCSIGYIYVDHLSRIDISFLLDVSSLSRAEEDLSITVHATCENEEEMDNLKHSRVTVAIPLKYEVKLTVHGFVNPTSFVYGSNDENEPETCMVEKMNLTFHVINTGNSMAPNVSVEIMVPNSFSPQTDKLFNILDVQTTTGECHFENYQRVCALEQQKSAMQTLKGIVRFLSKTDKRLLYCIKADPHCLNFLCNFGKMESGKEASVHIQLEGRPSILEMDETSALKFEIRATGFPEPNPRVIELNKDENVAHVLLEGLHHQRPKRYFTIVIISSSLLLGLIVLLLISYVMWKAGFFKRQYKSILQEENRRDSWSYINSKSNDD
CaV13 FRET inh = Primary screen for inhibitors of IQ motif and Ca2+-dependent inactivation inhibitor domain binding in CACNA1D, Förster resonance energy transfer in living cells, … | inhibition, % at 12.3 µM | HEK cells, CFP/YFP FRET ICDI-IQ, plate reader, 10 min; percent FRET-ratio fall versus neutral wells | 0.098% of 340,000 active;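 active = mean replicate inhibition of at least 30% and at least 1% of replicates passing that level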;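 also: 0% = median of the neutral control wells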
VLA-4 mod pick = retest of VLA-4 allosteric modulators, confirmation, cell-based, cherry-picked plates, U937, HUTS-21 LIBS antibody; inhibition, % at 6.7 µM; shares compounds with VLA-4 inh; AID 2813, 2010; 2% of 1,300 active; U937 cells, HUTS-21 LIBS mAb binding, flow cytometry; LDV ligand present at threefold Kd; in the data active = inhibition above about 40%;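 also: 0% = ligand without compound and 100% = no ligand background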
ABCB6 blocker 1 = ABCB6 transporter inhibitors, confirmation, K562-ABCB6 cells, flow cytometry, cherry pick 1. shares compounds with ABCB6 inh MLPCN. K562-ABCB6 porphyrin accumulation, 1 h; stronger effect = lower value. ratio response (% of DMSO), % at 10 µM. 700 tested, under 10 active. AID 602430, 2012;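 active = repeat-averaged ratio response below 75% of DMSO, the collection mean minus 3 SD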;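 also: median porphyrin fluorescence at 575 nm with 488 nm excitation from mitochondria; lower ratio means less porphyrin signal so ABCB6 inhibition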
Granule exo CP1 = inhibitors of lytic granule exocytosis, confirmation, TALL-104 cells, flow cytometry, Cherry Pick01; LAMP-1 externalization; stimulated with PMA plus thapsigargin; shares compounds with Granule exo inh; AID 651954, 2012; inhibition, % at 10 µM; 11% of 1,500 active; in the data active = inhibition above about 60%;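 also: 0% = stimulated vehicle wells and 100% = unstimulated wells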
Active calls of the source: *; . = not tested or not shown. This is a sample that favours compounds with a hit; in the whole collection about 1.1% have one here.

SMILES | ABCB6 inh MLPCN | Granule exo inh | VLA-4 inh | CaV13 FRET inh | others
CCOC(=O)[C@]12Cc3ccccc3[C@H]1N(C)C(=O)c1cc(OC)ccc12 | 95 | -7 | . | -8
CN1C2(C)c3ccccc3C1(c1ccccc1)c1ccccc12 | . | . | . | -5
C=CCN1CCc2cccc3c2[C@H]1Cc1ccc(O)c(O)c1-3 | 102 | 84* | -4 | -3 | Granule exo CP1=27
Cc1[nH]c2ccc(OC(F)(F)F)cc2c1CCNCc1cccc([N+](=O)[O-])c1 | 93 | 24 | 39 | -4
CC(=O)N1CCC2(CC1)CC(=O)c1cc(OCC(=O)N3CCC4(CC3)OCCO4)ccc1O2 | 96 | -3 | -4 | -3
CCOc1ccc(N)cc1 | 101 | 101* | . | -15 | Granule exo CP1=-12
COc1ccc(C(=O)OC2C[C@H]3CC[C@@H](C2)N3O)cc1OC (stereo partly specified) | 93 | -15 | -18 | -3 | VLA-4 mod pick=1
CC(=O)N1CCC2(CC1)CC(=O)c1cc(OCC(=O)N3CCN(C)CC3)ccc1O2 | 58* | -1 | -1 | -4 | ABCB6 blocker 1=101
CCOC(=O)NC1CCc2cc(OC)c(OC)c(OC)c2-c2ccc(OC)c(=O)cc21 (stereo unspecified) | 99 | -2 | . | -7
Cc1cc(C)cc(N2C(=O)NC(=O)/C(=C\c3cccn3-c3ccc(Cl)cc3)C2=O)c1 | 99 | 44 | 17 | .
CCN(CC)c1ccc(N=Cc2c(O)n(Cc3ccccc3)c(=O)[nH]c2=O)cc1 | 106 | 1 | -7 | -5 | VLA-4 mod pick=-22
COc1ccc(-n2c(/C=C/c3ccc(O)cc3)nc3ccccc3c2=O)cc1 | 118 | 4 | -10 | -27
c1cc2c(cc1[C@H]1OC[C@H]3[C@@H]1CO[C@H]3c1ccc3c(c1)OCO3)OCO2 | 98 | 10 | -3 | 11
CCOC(=O)[C@]12Cc3cc(C)ccc3[C@H]1N(C1CCCCC1)C(=O)c1cc(OC)ccc12 | 93 | 84* | . | -5 | Granule exo CP1=4
CN1C2CCC1CC(OC(=O)c1cccc(O)c1)C2 (stereo unspecified) | 102 | -2 | . | .
COC(=O)C1=C(c2cccc(OCc3ccccc3)c2)C[C@@H]2CC[C@H]1N2C(=O)NCCCOC(C)C | 101 | 98* | -2 | -11 | Granule exo CP1=-4
CCOC(=O)[C@]12Cc3cc(OC)ccc3[C@H]1N(C1CCCCC1)C(=O)c1cc(OC)ccc12 | 100 | 64* | . | -6 | Granule exo CP1=0
Cc1cccc(C)c1-n1nnnc1C(CCc1ccccc1)N1CCC(n2c(=O)[nH]c3ccccc32)CC1 (stereo unspecified) | 92 | 91* | . | -5 | Granule exo CP1=95*
CCCCn1c(O)c(C(C)=NC(C)c2ccccc2)c(=O)[nH]c1=O (stereo unspecified) | 72* | -2 | 22 | . | ABCB6 blocker 1=99
COc1cccc(O)c1CN1CCCC(C(=O)c2ccccc2SC)C1 (stereo unspecified) | 93 | -1 | 51* | 3 | VLA-4 mod pick=-4
CCOC(=O)c1c(NC(=O)c2c(N)n(CCCOC)c3nc4ccccc4nc23)sc2c1CCCC2 | 96 | 1 | 31 | -8
COC(=O)C1=C(c2cccc(OCc3ccccc3)c2)C[C@@H]2CC[C@H]1N2C(=O)NCCOc1ccc(OC)cc1 | 93 | 9 | -9 | -5
CCOc1cccc(CNCCc2c(C)[nH]c3ccc(OC(F)(F)F)cc23)c1O | 90 | 78* | 65* | -3 | VLA-4 mod pick=39;Granule exo CP1=83*
COc1cc2c(c(OC)c1OC)-c1ccc(OC)c(=O)cc1C(N)CC2 (stereo unspecified) | 102 | -2 | . | -7
CCC(C)N1C(=O)NC(=O)C2(Cc3c(ccc4ccccc34)N(C)C2)C1=O (stereo unspecified) | 89 | 60* | -11 | -6 | Granule exo CP1=-11
SMILES | ABCB6 inh MLPCN | Granule exo inh | VLA-4 inh | CaV13 FRET inh | others
CCc1c(-c2ccccc2)nc2ccccc2c1C(=O)N1CCC2(CC1)OCCO2 | 85 | -4 | 11 | -8
O=c1[nH]c(=S)n(Cc2ccc(F)cc2)c(O)c1/C=N/N1CCCCC1 | 90 | -1 | 56* | -4 | VLA-4 mod pick=-7
O=C(NC1CCCCC1)N1Cc2ccc(Br)cc2-n2nncc2C1 | . | . | . | -4
COc1ccc(Br)cc1CNCCc1ccc2c(c1)OCO2 | 85 | 59* | 6 | -13 | Granule exo CP1=-4
COc1cc(C=C2C(=O)NC(=O)NC2=O)ccc1OCc1ccc([N+](=O)[O-])cc1 | 93 | -3 | . | 10
CCN(CC)c1ccc(N=Cc2c(O)n(-c3ccccc3)c(=O)[nH]c2=O)cc1 | 100 | 2 | -23 | -27
Cc1ccc(CN2CCCN(Cc3ccc(C)cc3)S2(=O)=O)cc1 | 100 | 1 | 4 | -19
Fc1ccc(CNCCc2c[nH]c3ccccc23)cc1 | 69* | 14 | 0 | -5 | ABCB6 blocker 1=100
COc1cc(C=NNC(=S)Nc2ccc(S(=O)(=O)N3CCCCC3)cc2)cc(OC)c1OC | 93 | 0 | . | -14
O=C1NC(=O)N(CCC2=CCCCC2)C(=O)/C1=C\c1cccs1 | 103 | 5 | 3 | -16
CCOC(=O)c1c(-n2c(C)cc(/C=C3/C(=O)NC(=O)N(CC)C3=O)c2C)sc2c1CCCC2 | 73* | 13 | 0 | -6 | ABCB6 blocker 1=107
CCCCn1c(O)c(C(CC)=Nc2ccc(OCC)cc2)c(=O)[nH]c1=O | 74* | 0 | 15 | -5 | ABCB6 blocker 1=98
O=C(CCN1CCOCC1)NCC(=O)Nc1ccc(Br)cc1C(=O)c1ccccc1 | 70* | -2 | 1 | -4 | ABCB6 blocker 1=100
O=C1Nc2ccccc2Sc2ccccc21 | 105 | 4 | 4 | -7
Cc1cccc(CN2CCCN(Cc3ccc(Cl)cc3)S2(=O)=O)c1 | 97 | 0 | 45 | -20 | VLA-4 mod pick=-1
CCCCCCCSc1cc(OC)c(CCNC)cc1OC | 98 | 85* | 61* | . | VLA-4 mod pick=0;Granule exo CP1=48
C[N+](C)(C)CC1CCCC(C[N+](C)(C)C)C1=O (stereo unspecified) | 43* | -4 | . | -5 | ABCB6 blocker 1=68*
Oc1ccccc1-[n+]1c(-c2ccccc2)cc(-c2ccccc2)c(O)c1-c1ccccc1 | 105 | 74* | -8 | -30

High-throughput results from PubChem.
